# Data published in the supplement of paper PMC4466140.
# B1: unnamed (peptide)
# chain: EREKALPPIPFTTTL
# B2: unnamed (peptide)
# chain: QLMKNLPKIPLLNDI
# Experiments:
# Assay in all cases: SPOT peptide array binding signal intensity (averaged, normalized) (arbitrary units (background-subtracted, floor 0; scale differs between SH3 domains)); higher = stronger binding of the SH3 domain to the peptide
# [1] = molecular target: AgAbp1
# Summary of the method: (§1)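 Cellulose membranes carried synthetic 15-mer peptides with cysteines swapped for serines. These were incubated overnight at 4°C with 10 μg/ml of GST-fused SH3 domains from four yeast species in TBS-based blocking buffer. Binding signal, detected with anti-GST antibody and quantified in Genespotter, is the normalized, background-subtracted spot intensity averaged over replicates, in arbitrary units specific to each domain.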
# [2] = molecular target: AgBbc1
# Summary of the method: as §1
# [3] = molecular target: AgBem1-D1
# Summary of the method: as §1
# [4] = molecular target: AgBzz1-D1
# Summary of the method: as §1
# [5] = molecular target: AgBzz1-D2
# Summary of the method: as §1
# [6] = molecular target: AgCyk3
# Summary of the method: as §1
# [7] = molecular target: AgFus1
# Summary of the method: as §1
# [8] = molecular target: AgHof1
# Summary of the method: as §1
# [9] = molecular target: AgHse1
# Summary of the method: as §1
# [10] = molecular target: AgLsb1
# Summary of the method: as §1
# [11] = molecular target: AgLsb4
# Summary of the method: as §1
# [12] = molecular target: AgMyo5
# Summary of the method: as §1
# [13] = molecular target: AgNbp2
# Summary of the method: as §1
# [14] = molecular target: AgRvs167
# Summary of the method: as §1
# [15] = molecular target: AgSho1
# Summary of the method: as §1
# [16] = molecular target: AgSla1-D1-D2
# Summary of the method: as §1
# [17] = molecular target: AgSla1-D3
# Summary of the method: as §1
# [18] = molecular target: CaAbp1-D1
# Summary of the method: as §1
# [19] = molecular target: CaAbp1-D2
# Summary of the method: as §1
# [20] = molecular target: CaBbc1
# Summary of the method: as §1
# [21] = molecular target: CaBem1-D1
# Summary of the method: as §1
# [22] = molecular target: CaBzz1-D1
# Summary of the method: as §1
# [23] = molecular target: CaBzz1-D2
# Summary of the method: as §1
# [24] = molecular target: CaCyk3
# Summary of the method: as §1
# [25] = molecular target: CaFus1
# Summary of the method: as §1
# [26] = molecular target: CaHof1
# Summary of the method: as §1
# [27] = molecular target: CaHse1
# Summary of the method: as §1
# [28] = molecular target: CaLsb1
# Summary of the method: as §1
# [29] = molecular target: CaLsb4
# Summary of the method: as §1
# [30] = molecular target: CaMyo5
# Summary of the method: as §1
# [31] = molecular target: CaNbp2
# Summary of the method: as §1
# [32] = molecular target: CaRvs167
# Summary of the method: as §1
# [33] = molecular target: CaRvs167-3
# Summary of the method: as §1
# [34] = molecular target: CaSho1
# Summary of the method: as §1
# [35] = molecular target: CaSla1-D1-D2
# Summary of the method: as §1
# [36] = molecular target: CaSla1-D3
# Summary of the method: as §1
# [37] = molecular target: ScAbp1
# Summary of the method: as §1
# [38] = molecular target: ScBbc1
# Summary of the method: as §1
# [39] = molecular target: ScBem1-D1
# Summary of the method: as §1
# [40] = molecular target: ScBzz1-D1
# Summary of the method: as §1
# [41] = molecular target: ScBzz1-D2
# Summary of the method: as §1
# [42] = molecular target: ScCyk3
# Summary of the method: as §1
# [43] = molecular target: ScFus1
# Summary of the method: as §1
# [44] = molecular target: ScHof1
# Summary of the method: as §1
# [45] = molecular target: ScHse1
# Summary of the method: as §1
# [46] = molecular target: ScLsb1
# Summary of the method: as §1
# [47] = molecular target: ScLsb2
# Summary of the method: as §1
# [48] = molecular target: ScLsb3
# Summary of the method: as §1
# [49] = molecular target: ScLsb4
# Summary of the method: as §1
# [50] = molecular target: ScMyo3
# Summary of the method: as §1
# [51] = molecular target: ScMyo5
# Summary of the method: as §1
# [52] = molecular target: ScNbp2
# Summary of the method: as §1
# [53] = molecular target: ScPex13
# Summary of the method: as §1
# [54] = molecular target: ScRvs167
# Summary of the method: as §1
# [55] = molecular target: ScSho1
# Summary of the method: as §1
# [56] = molecular target: ScSla1-D1-D2
# Summary of the method: as §1
# [57] = molecular target: ScSla1-D3
# Summary of the method: as §1
# [58] = molecular target: SpAbp1-D1
# Summary of the method: as §1
# [59] = molecular target: SpBbc1
# Summary of the method: as §1
# [60] = molecular target: SpBzz1-D1
# Summary of the method: as §1
# [61] = molecular target: SpBzz1-D2
# Summary of the method: as §1
# [62] = molecular target: SpCyk3
# Summary of the method: as §1
# [63] = molecular target: SpHof1
# Summary of the method: as §1
# [64] = molecular target: SpHof1-2
# Summary of the method: as §1
# [65] = molecular target: SpHof1-3
# Summary of the method: as §1
# [66] = molecular target: SpHse1
# Summary of the method: as §1
# [67] = molecular target: SpLsb1
# Summary of the method: as §1
# [68] = molecular target: SpLsb4
# Summary of the method: as §1
# [69] = molecular target: SpMyo1
# Summary of the method: as §1
# [70] = molecular target: SpNbp2
# Summary of the method: as §1
# [71] = molecular target: SpPex13
# Summary of the method: as §1
# [72] = molecular target: SpRvs167
# Summary of the method: as §1
# [73] = molecular target: SpSla1-D1-D2
# Summary of the method: as §1
# [74] = molecular target: SpSla1-D3
# Summary of the method: as §1
binder,measurement,setting,value
B1,SPOT peptide array binding signal intensity,[1],≤ 0
same,SPOT peptide array binding signal intensity,[2],≤ 0
same,SPOT peptide array binding signal intensity,[3],71
same,SPOT peptide array binding signal intensity,[4],13
same,SPOT peptide array binding signal intensity,[5],≤ 0
same,SPOT peptide array binding signal intensity,[6],2
same,SPOT peptide array binding signal intensity,[7],5
same,SPOT peptide array binding signal intensity,[8],132
same,SPOT peptide array binding signal intensity,[9],0.5
same,SPOT peptide array binding signal intensity,[10],18
same,SPOT peptide array binding signal intensity,[11],3.5
same,SPOT peptide array binding signal intensity,[12],≤ 0
same,SPOT peptide array binding signal intensity,[13],≤ 0
same,SPOT peptide array binding signal intensity,[14],0.333
same,SPOT peptide array binding signal intensity,[15],5670
same,SPOT peptide array binding signal intensity,[16],≤ 0
same,SPOT peptide array binding signal intensity,[17],≤ 0
same,SPOT peptide array binding signal intensity,[18],≤ 0
same,SPOT peptide array binding signal intensity,[19],≤ 0
same,SPOT peptide array binding signal intensity,[20],≤ 0
same,SPOT peptide array binding signal intensity,[21],1.5
same,SPOT peptide array binding signal intensity,[22],≤ 0
same,SPOT peptide array binding signal intensity,[23],1.53e-05
same,SPOT peptide array binding signal intensity,[24],≤ 0
same,SPOT peptide array binding signal intensity,[25],125
same,SPOT peptide array binding signal intensity,[26],3
same,SPOT peptide array binding signal intensity,[27],30
same,SPOT peptide array binding signal intensity,[28],0.5
same,SPOT peptide array binding signal intensity,[29],≤ 0
same,SPOT peptide array binding signal intensity,[30],0.5
same,SPOT peptide array binding signal intensity,[31],≤ 0
same,SPOT peptide array binding signal intensity,[32],2.67
same,SPOT peptide array binding signal intensity,[33],1
same,SPOT peptide array binding signal intensity,[34],4810
same,SPOT peptide array binding signal intensity,[35],≤ 0
same,SPOT peptide array binding signal intensity,[36],0.5
same,SPOT peptide array binding signal intensity,[37],≤ 0
same,SPOT peptide array binding signal intensity,[38],1
same,SPOT peptide array binding signal intensity,[39],≤ 0
same,SPOT peptide array binding signal intensity,[40],≤ 0
same,SPOT peptide array binding signal intensity,[41],2
same,SPOT peptide array binding signal intensity,[42],5
same,SPOT peptide array binding signal intensity,[43],2
same,SPOT peptide array binding signal intensity,[44],66
same,SPOT peptide array binding signal intensity,[45],≤ 0
same,SPOT peptide array binding signal intensity,[46],≤ 0
same,SPOT peptide array binding signal intensity,[47],≤ 0
same,SPOT peptide array binding signal intensity,[48],≤ 0
same,SPOT peptide array binding signal intensity,[49],0.5
same,SPOT peptide array binding signal intensity,[50],≤ 0
same,SPOT peptide array binding signal intensity,[51],≤ 0
same,SPOT peptide array binding signal intensity,[52],≤ 0
same,SPOT peptide array binding signal intensity,[53],86.8
same,SPOT peptide array binding signal intensity,[54],3.5
same,SPOT peptide array binding signal intensity,[55],7050
same,SPOT peptide array binding signal intensity,[56],≤ 0
same,SPOT peptide array binding signal intensity,[57],≤ 0
same,SPOT peptide array binding signal intensity,[58],≤ 0
same,SPOT peptide array binding signal intensity,[59],≤ 0
same,SPOT peptide array binding signal intensity,[60],61
B2,SPOT peptide array binding signal intensity,[1],≤ 0
same,SPOT peptide array binding signal intensity,[2],5.5
same,SPOT peptide array binding signal intensity,[3],301
same,SPOT peptide array binding signal intensity,[4],20
same,SPOT peptide array binding signal intensity,[5],36.5
same,SPOT peptide array binding signal intensity,[6],≤ 0
same,SPOT peptide array binding signal intensity,[7],336
same,SPOT peptide array binding signal intensity,[8],113
same,SPOT peptide array binding signal intensity,[9],229
same,SPOT peptide array binding signal intensity,[10],1.75
same,SPOT peptide array binding signal intensity,[11],16.5
same,SPOT peptide array binding signal intensity,[12],2.75
same,SPOT peptide array binding signal intensity,[13],120
same,SPOT peptide array binding signal intensity,[14],1.67
same,SPOT peptide array binding signal intensity,[15],3070
same,SPOT peptide array binding signal intensity,[16],≤ 0
same,SPOT peptide array binding signal intensity,[17],2.75
same,SPOT peptide array binding signal intensity,[18],9.5
same,SPOT peptide array binding signal intensity,[19],46
same,SPOT peptide array binding signal intensity,[20],14.5
same,SPOT peptide array binding signal intensity,[21],187
same,SPOT peptide array binding signal intensity,[22],222
same,SPOT peptide array binding signal intensity,[23],121
same,SPOT peptide array binding signal intensity,[24],4
same,SPOT peptide array binding signal intensity,[25],670
same,SPOT peptide array binding signal intensity,[26],2.75
same,SPOT peptide array binding signal intensity,[27],168
same,SPOT peptide array binding signal intensity,[28],2.5
same,SPOT peptide array binding signal intensity,[29],590
same,SPOT peptide array binding signal intensity,[30],83.8
same,SPOT peptide array binding signal intensity,[31],355
same,SPOT peptide array binding signal intensity,[32],19.5
same,SPOT peptide array binding signal intensity,[33],≤ 0
same,SPOT peptide array binding signal intensity,[34],1860
same,SPOT peptide array binding signal intensity,[35],384
same,SPOT peptide array binding signal intensity,[36],205
same,SPOT peptide array binding signal intensity,[37],≤ 0
same,SPOT peptide array binding signal intensity,[38],3
same,SPOT peptide array binding signal intensity,[39],3
same,SPOT peptide array binding signal intensity,[40],15.5
same,SPOT peptide array binding signal intensity,[41],39.5
same,SPOT peptide array binding signal intensity,[42],5
same,SPOT peptide array binding signal intensity,[43],526
same,SPOT peptide array binding signal intensity,[44],11.2
same,SPOT peptide array binding signal intensity,[45],267
same,SPOT peptide array binding signal intensity,[46],5.75
same,SPOT peptide array binding signal intensity,[47],2
same,SPOT peptide array binding signal intensity,[48],292
same,SPOT peptide array binding signal intensity,[49],67.5
same,SPOT peptide array binding signal intensity,[50],25
same,SPOT peptide array binding signal intensity,[51],2.25
same,SPOT peptide array binding signal intensity,[52],217
same,SPOT peptide array binding signal intensity,[53],580
same,SPOT peptide array binding signal intensity,[54],5
same,SPOT peptide array binding signal intensity,[55],1950
same,SPOT peptide array binding signal intensity,[56],319
same,SPOT peptide array binding signal intensity,[57],538
same,SPOT peptide array binding signal intensity,[58],2.5
same,SPOT peptide array binding signal intensity,[59],≤ 0
same,SPOT peptide array binding signal intensity,[60],250
same,SPOT peptide array binding signal intensity,[61],10.8
same,SPOT peptide array binding signal intensity,[62],4
same,SPOT peptide array binding signal intensity,[63],369
same,SPOT peptide array binding signal intensity,[64],1050
same,SPOT peptide array binding signal intensity,[65],970
same,SPOT peptide array binding signal intensity,[66],206
same,SPOT peptide array binding signal intensity,[67],1
same,SPOT peptide array binding signal intensity,[68],628
same,SPOT peptide array binding signal intensity,[69],106
same,SPOT peptide array binding signal intensity,[70],88
same,SPOT peptide array binding signal intensity,[71],146
same,SPOT peptide array binding signal intensity,[72],22.8
same,SPOT peptide array binding signal intensity,[73],20.5
same,SPOT peptide array binding signal intensity,[74],251
